The list is not random: actives were taken first. Their share in the collection is about 22%.
CYP2C19 inh – human CYP2C19 inhibition; P33261; CYP2C19 Supersomes, luciferin-H EGE luminescence, 30 min; inhibition, % at 5 µM; 96,000 tested, 21% active; AID 778;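 active = CYP2C19 inhibition above a set limit at 5 µM in the primary screen, cut at about 50% in these data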;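 also: plate controls were negative control wells for no effect and 2.5 mM tranylcypromine positive control for full effect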
CYP2C9 inhib – blocks human cytochrome P450 2C9 | P11712 | CYP2C9 Supersomes, luciferin-H conversion, luminescence | inhibition, % at 5 µM | 96,000 tested, 20% active;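 active = blocking of liver enzyme CYP2C9 beyond about 50% at 5 µM, limit read from the data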
Target sequence (P11712 whole entry, looked up): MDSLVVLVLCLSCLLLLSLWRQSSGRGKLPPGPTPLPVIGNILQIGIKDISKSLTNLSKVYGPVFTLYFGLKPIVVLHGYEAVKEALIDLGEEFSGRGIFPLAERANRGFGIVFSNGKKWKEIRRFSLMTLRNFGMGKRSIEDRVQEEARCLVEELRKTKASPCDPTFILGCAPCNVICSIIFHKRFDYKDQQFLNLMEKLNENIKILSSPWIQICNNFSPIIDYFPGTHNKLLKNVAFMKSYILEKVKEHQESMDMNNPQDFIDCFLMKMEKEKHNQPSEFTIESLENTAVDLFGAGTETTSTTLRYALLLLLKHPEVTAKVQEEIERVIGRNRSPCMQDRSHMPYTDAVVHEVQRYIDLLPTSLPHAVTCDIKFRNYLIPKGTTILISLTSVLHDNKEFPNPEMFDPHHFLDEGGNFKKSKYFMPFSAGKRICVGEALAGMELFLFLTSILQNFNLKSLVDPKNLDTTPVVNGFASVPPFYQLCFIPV
CYP2C19 act – activators of human cytochrome P450 2C19; P33261; recombinant CYP2C19, luciferin-H EGE luminescence; stronger effect = higher value; 0 = fully inhibited enzyme, 1 = untreated enzyme; activation factor at 5 µM; 96,000 tested, under 10 active;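 active = activation factor of at least 2 at 5 µM in the primary screen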;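 also: 0 = wells with 2.5 mM tranylcypromine and 1 = vehicle-only wells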
CYP2C9 act – activators of human CYP2C9. recombinant CYP2C9, luciferin-H conversion, luminescence; stronger effect = higher value; factor 1 = untreated enzyme, 0 = blocked. activation factor at 5 µM. AID 1024. P11712. 96,000 tested, 1.4% active;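 active = activation factor of 2 or more for CYP2C9 at a 5 µM dose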;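 also: 0 = sulfaphenazole-blocked wells and 1 = vehicle-only wells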
Measles CPE – protection of cells from measles virus. Measles virus-infected cells, CPE protection, absorbance. protection (pct of control), % at 4 µM. 140,000 tested, 1.5% active; in the data active = protection mostly above about 24%, no sharp cut-off; inactive = mostly below about 26%
An asterisk follows results filed as active; . = not tested or not shown.

SMILES	CYP2C19 inh	CYP2C9 inhib	CYP2C19 act	CYP2C9 act	Measles CPE
CC(C)CNC(=O)CSc1nc(-c2cccs2)cc(C(F)(F)F)n1	.	.	.	.	29
CCc1nnc(NC(=O)c2ccc(S(=O)(=O)N(CC(C)C)CC(C)C)cc2)o1	.	.	.	.	13
CCOC(=O)C(NC(=O)Nc1ccc(Cl)cn1)(Oc1ccc(F)cc1)C(F)(F)F (centres undefined)	.	.	.	.	20
O=C(OCc1cc(Cl)ccc1OC(F)F)c1cc(S(=O)(=O)O)ccc1O	3	73*	1	0.3	3
O=C(C1CCN(S(=O)(=O)c2cccc3cccnc23)CC1)N1CCc2ccccc21	43	-112	0.6	2.1*	12
CCc1ccc(OCCNC(=O)c2ccccc2SCc2ccc(F)cc2)cc1	51*	50*	0.5	0.5	8
Cc1sc2nc(SCC(=O)c3cc(C)n(CC4CCCO4)c3C)n(C(C)C)c(=O)c2c1C (centres undefined)	82*	88*	0.2	0.1	3
CN(C)S(=O)(=O)c1cc(S(=O)(=O)N(C)C)c(Cl)cc1N	33	17	0.7	0.8	17
CN(CC(=O)Nc1cccc(F)c1)C(=O)CCCc1cccs1	.	.	.	.	27
O=S(=O)(c1ccc2nc(-c3ccco3)c(-c3ccco3)nc2c1)N1CCOCC1	3	91*	1	0.1	18
CN(/N=C/c1ccncc1)C1=NS(=O)(=O)c2ccccc21	55*	33	0.5	0.7	4
COc1ccccc1S(=O)(=O)Cc1ccc(C(=O)N2CCN(c3cccc(Cl)c3)CC2)o1	53*	37	0.5	0.6	15
O=C(Nc1ccc2c(c1)OCO2)C1CCCN(c2nc3ccccc3s2)C1 (centres undefined)	48	54*	0.5	0.5	2
CCCNC(=S)N1CCN(CC)CC1	.	.	.	.	29
COCCOC(=O)c1[nH]c2c(c1C)C(=O)CC(c1ccccc1)C2 (centres undefined)	.	.	.	.	5
CC1(c2ccc3c(c2)OCO3)NC(=O)N(CC(=O)Nc2ccc(N3CCOCC3)cc2)C1=O (centres undefined)	20	59*	0.8	0.4	4
CC(CCc1ccccc1)NC(=O)COC(=O)c1cc(NS(=O)(=O)c2ccc(Cl)c([N+](=O)[O-])c2)ccc1O (centres undefined)	.	.	.	.	4
O=C(CCC(=O)N1CCN(S(=O)(=O)c2ccc(Cl)cc2)CC1)Nc1cccc(Br)c1	.	.	.	.	3
Cc1ccccc1C(=O)N1CCN(c2ccc(NC(=O)c3ccco3)cc2Cl)CC1	43	44	0.6	0.6	4
COc1cccc(Nc2nc3ccccc3nc2NS(=O)(=O)c2cccs2)c1	1	17	1	0.8	5
O=C(c1ccc(COc2ccccc2Cl)o1)N1N=C(C(F)F)CC1(O)C(F)F (centres undefined)	.	.	.	.	6
O=C(O)c1ccc(CS(=O)(=O)c2cccc(C(F)(F)F)c2)o1	.	.	.	.	25
O=C(c1ccc2c(c1)N(Cc1ccccc1)C(=O)c1ccccc1S2)N1CCCC1	63*	49	0.4	0.5	41
Cc1cc(C)nc(SCCS(=O)Cc2ccc(Cl)cc2)n1 (centres undefined)	81*	22	0.2	0.8	8
COCCNC(=O)c1cc(-c2ccccc2OC)on1	24	-158	0.8	2.6*	8
SMILES	CYP2C19 inh	CYP2C9 inhib	CYP2C19 act	CYP2C9 act	Measles CPE
COc1cccc2[nH]c3c(N4CCCCC4)ncnc3c12	26	24	0.7	0.8	1
CCCCNC(=O)OC(C)CNC(=O)Oc1cccc(C)c1 (centres undefined)	22	10	0.8	0.9	43*
COc1ccc(S(=O)(=O)NNC(=O)C2Cc3c(ccc4ccccc34)O2)cc1 (centres undefined)	19	47	0.8	0.5	14
CC(C)=C1C(=O)NN(c2ccc(F)c(Cl)c2)C1=O	-4	-2	1	1	29
Cc1ccc(-n2[nH]c(C)c(C=Nc3ccc(S(=O)(=O)N4CCOCC4)cc3)c2=O)c(C)c1	.	.	.	.	3
COC(=O)c1ccc(NC(=O)C(=O)N2CCN(C(=S)Nc3ccc(C)cc3)CC2)cc1	.	.	.	.	12
c1ccc2[nH]c3cc4ncnc4cc3nc2c1	.	.	.	.	5
O=c1cc(N2CCN(Cc3ccccc3)CC2)[nH]c(=O)n1-c1ccc(Br)cc1	-20	-16	1.2	1.2	-1
Oc1ccc(N=C/C=C/c2cccc(Br)c2)cc1-c1nc2ccccc2s1	.	.	.	.	2
Cc1ccc(NC(=O)CCc2c(C)nc3ncnn3c2C)cc1	-9	-16	1.1	1.2	33
COCCNC(=O)COC(=O)/C=C/c1c(C)nn(Cc2ccc(Cl)cc2Cl)c1Cl	26	56*	0.7	0.4	10
Cc1ccc(-c2onc3ccc(Cl)cc23)cc1	.	.	.	.	3
CCC(C)n1c(SCc2ccccc2)nc2ccsc2c1=O (centres undefined)	.	.	.	.	4
COc1cc(C(=O)N2CCN(Cc3ccccc3C(F)(F)F)CC2)cc(OC)c1OC	23	-21	0.8	1.2	10
C=CCOc1c(OC)cc(/C=N/Nc2cccc(C(=O)O)c2)c(Br)c1Br	.	.	.	.	29
CCc1nc2oc3cc(OC)ccc3c(=O)c2c(=O)n1Cc1ccccc1	53*	49	0.5	0.5	10
Cc1ccc(S(=O)(=O)Nc2ccc3oc(=O)sc3c2)c(C)c1	67*	64*	0.3	0.4	5
Cn1c(C(=O)NCCCN2CCCCCC2)cc2c(=O)n(C)c3ccccc3c21	11	7	0.9	0.9	5
Cc1ccc(C)c(C(=O)N(Cc2nc(-c3ccc(Cl)cc3)no2)C(C)C)c1	83*	88*	0.2	0.1	3
CC(=O)N(CCC(Cc1ccccc1)c1ccc2c(c1)OCO2)Cc1ccc(Cl)cc1 (centres undefined)	76*	75*	0.2	0.2	13
OCCN1CCN(c2nc(-c3ccccc3)c3cc(Cl)ccc3n2)CC1	5	17	0.9	0.8	63*
CC1(C)Cc2c(ccc3ccccc23)C(NNC(=O)c2cccnc2)=N1	-3	-1	1	1	19
CCN(CCCNC(=O)c1[nH]c(C)c(C(C)=O)c1C)c1cccc(C)c1	53*	50	0.5	0.5	7
CCOC(=O)N=S(=O)(Oc1ccc([N+](=O)[O-])cc1)c1ccc(Cl)cc1 (centres undefined)	.	.	.	.	30
Cc1ccccc1CN1C(=O)C2(OCCCO2)c2ccccc21	28	-116	0.7	2.2*	2
COc1ccc(Br)cc1C1CC(=O)N2CN(Cc3ccccc3)CSC2=C1C#N (centres undefined)	70*	94*	0.3	0.1	10
COc1cc(Cl)c(C)cc1NC(=O)CSc1nnc(-c2ccccn2)n1Cc1ccco1	16	50*	0.8	0.5	24
CCCCOc1nc2ccccc2nc1C(C#N)C(=O)NC1CCCCC1 (centres undefined)	12	50	0.9	0.5	15
CCOc1ccc2nc(SCC(=O)Nc3ncccn3)[nH]c2c1	0	4	1	1	20
